# Test results: PubChem BioAssay (NCATS)
# Results filed as inconclusive are left out. Where a call stands in place of a potency, no number is given. Activity calls are given as the source filed them. The call rests on the fitted dose curve. Bridge positions count the residues as written; N and C are the ends. Square brackets hold non-standard residues; d marks the D form. Peptide text beside a SMILES is read from it. hArg = N=C(N)NCCCC[C@H](N)C(=O)O; Mpa = O=C(O)CCS
# Columns and labels:
# [1] = Primary qHTS for inhibitors of SARS-S pseudo-typed particle cell entry (AID 1479145); further: nearly all actives have a fitted effect of over 45% in size; further: potency means the concentration at half of the fitted maximal effect
# [2] = Primary qHTS for Huh7 cytotoxicity: counterscreen for inhibitors of MERS-S pseudotyped particle cell entry (AID 1479147)
# [3] = Primary qHTS for inhibitors of MERS-S pseudo-typed particle cell entry (AID 1479149); further: nearly all actives have a fitted effect of over 60% in size; further: potency means the concentration at half of the fitted maximal effect
# [4] = Primary qHTS for Vero E6 cytotoxicity: counterscreen for inhibitors of SARS-S pseudo-typed particle cell entry (AID 1479150)
Compound,Potency [1],Potency [2],Potency [3],Potency [4]
c1ccc([C@H]2CN3CCSC3=N2)cc1,inactive,inactive,inactive,inactive
CC(CNC1CCCCC1)OC(=O)c1ccccc1 (centres undefined),inactive,inactive,inactive,inactive
NC1=NCC2c3ccccc3Cc3ccccc3N12 (centres undefined),inactive,inactive,inactive,inactive
CCCCNc1cc(C(=O)O)cc(S(N)(=O)=O)c1Oc1ccccc1,inactive,inactive,inactive,inactive
Cc1nnc(C(=O)NC(C)(C)c2nc(C(=O)NCc3ccc(F)cc3)c(O)c(=O)n2C)o1,inactive,inactive,inactive,inactive
CCO[C@@H]1O[C@H](C(COCc2ccccc2)OCc2ccccc2)[C@H](OCc2ccccc2)[C@H]1O (some centres undefined),inactive,inactive,inactive,inactive
CCN(CC)CC(=O)Nc1c(C)cccc1C(=O)OC,inactive,inactive,inactive,inactive
NS(=O)(=O)c1cc2c(cc1Cl)NC(C1CC3C=CC1C3)NS2(=O)=O (centres undefined),inactive,inactive,inactive,inactive
CCN(CC)C(=O)c1cccc(C)c1,inactive,inactive,inactive,inactive
NC(CSCC(=O)O)C(=O)O (centres undefined),inactive,inactive,inactive,inactive
CC1(C)S[C@@H]2[C@H](N=CN3CCCCCC3)C(=O)N2[C@H]1C(=O)O,inactive,inactive,inactive,inactive
C[C@@H]1C[C@H]2[C@@H]3CCC4=CC(=O)C=C[C@]4(C)[C@@]3(F)[C@@H](O)C[C@]2(C)[C@@]1(O)C(=O)COC(=O)c1ccncc1,inactive,inactive,inactive,inactive
CC[C@H](NC(C)C)[C@H](O)c1ccc(O)c2[nH]c(=O)ccc12,inactive,inactive,inactive,inactive
CN(C)[C@@H]1C(=O)C(C(=O)NCN2CCCC2)=C(O)[C@@]2(O)C(=O)C3=C(O)c4c(O)cccc4[C@@](C)(O)C3C[C@@H]12 (some centres undefined),inactive,inactive,inactive,inactive
CC(=O)Oc1ccc2c(c1)CC[C@@H]1[C@@H]2CC[C@]2(C)[C@@H](O)CC[C@@H]12,inactive,inactive,inactive,inactive
CC(=O)OCC1=C(C(=O)O)N2C(=O)[C@@H](NC(=O)CSc3ccncc3)[C@H]2SC1,inactive,inactive,inactive,inactive
CCCOc1ccc(C(=O)OCCN(CC)CC)cc1N,inactive,inactive,inactive,inactive
C=CCOc1ccccc1OCC(O)CNC(C)C (centres undefined),inactive,inactive,inactive,inactive
CCOc1c(N2CCOCC2)cnn(C)c1=O,inactive,inactive,inactive,inactive
C[C@]12CC[C@@H]3c4ccc(O)cc4CC[C@H]3[C@@H]1CCC2=O,inactive,inactive,inactive,inactive
CC(C)NCCCC1(C(N)=O)c2ccccc2-c2ccccc21,inactive,inactive,inactive,inactive
C#CCN(C)Cc1ccccc1,inactive,inactive,inactive,inactive
CN(C)CC/C=C1\c2ccccc2Sc2ccc(Cl)cc21,10 µM (active),inactive,25.1 µM (active),inactive
CC1(C)[C@@H]2CC[C@@]1(C)C(=O)C2,inactive,inactive,inactive,inactive

Compound,Potency [1],Potency [2],Potency [3],Potency [4]
C#C[C@]1(OC(C)=O)CC[C@H]2[C@@H]3CCC4=C/C(=N/O)CC[C@@H]4[C@H]3CC[C@@]21CC,inactive,inactive,inactive,inactive
Nc1c2c(nc3ccccc13)CCCC2,inactive,inactive,inactive,inactive
O=C1OC2(c3ccccc31)c1cc(I)c(O)c(I)c1Oc1c2cc(I)c(O)c1I,inactive,inactive,inactive,inactive
COC(=O)C1=C(C)NC(COC(N)=O)=C(C(=O)OC(C)C)C1c1cccc(Cl)c1Cl (centres undefined),inactive,inactive,inactive,inactive
O=C1C(CCS(=O)c2ccccc2)C(=O)N(c2ccccc2)N1c1ccccc1 (centres undefined),inactive,inactive,inactive,inactive
CC(=C(CCOC(=O)C(C)C)SSC(CCOC(=O)C(C)C)=C(C)N(C=O)Cc1cnc(C)nc1N)N(C=O)Cc1cnc(C)nc1N,inactive,inactive,inactive,inactive
CCC(=O)O[C@]1(C(=O)SCF)[C@H](C)C[C@H]2[C@@H]3C[C@H](F)C4=CC(=O)C=C[C@]4(C)[C@@]3(F)[C@@H](O)C[C@@]21C,inactive,inactive,inactive,inactive
CC(C)Cc1ccc(C(C)C(=O)OCc2ccccn2)cc1 (centres undefined),inactive,inactive,inactive,inactive
COc1cc(NS(=O)(=O)c2ccc(N)cc2)nc(OC)n1,inactive,inactive,inactive,inactive
OCC(CO)N[C@H]1C[C@](O)(CO)[C@@H](O)[C@H](O)[C@H]1O,inactive,inactive,inactive,inactive
CCCCC[C@H](O)C=C[C@H]1[C@H](O)CC(=O)[C@H]1CC=CCCCC(=O)O,inactive,inactive,inactive,inactive
C/C(=C(/OCCOc1ccc(Cl)cc1)c1ccc(Cl)cc1Cl)n1ccnc1,inactive,inactive,inactive,inactive
C[N+](C)(C)CCCCCCCCCC[N+](C)(C)C,inactive,inactive,inactive,inactive
O=S1(=O)OC(c2ccc(O)cc2)(c2ccc(O)cc2)c2ccccc21,inactive,inactive,inactive,inactive
CCN(CC)CCNC(C(=O)OCCC(C)C)c1ccccc1 (centres undefined),inactive,inactive,inactive,inactive
CC(C)C[C@@H](N)C(=O)O,inactive,inactive,inactive,inactive
CC(=O)N(CC(=O)N(C)C)c1ccccc1,inactive,inactive,inactive,inactive
CCCn1cnc2c1c(=O)n(CCCCC(C)=O)c(=O)n2C,inactive,inactive,inactive,inactive
O=C(O)CCNC(=O)c1ccccc1,inactive,inactive,inactive,inactive
Cc1cccc(N(C)C(=S)Oc2ccc3c(c2)CCC3)c1,inactive,inactive,inactive,inactive
NC(N)=NC(=O)c1nc(Cl)c(N)nc1N,inactive,inactive,inactive,inactive
Cc1ccc(C(=O)Oc2ccc(C(O)CNC(C)(C)C)cc2OC(=O)c2ccc(C)cc2)cc1 (centres undefined),inactive,inactive,inactive,inactive
CN1[C@@H]2CC[C@H]1CC(NC(=O)n1c(=O)[nH]c3ccccc31)C2 (some centres undefined),inactive,inactive,inactive,inactive
Cc1nc(C2CCCCC2)c(-c2ccc(S(N)(=O)=O)c(F)c2)o1,inactive,inactive,inactive,inactive

Compound,Potency [1],Potency [2],Potency [3],Potency [4]
C[C@H]1C[C@H]2[C@@H]3CCC4=CC(=O)C=C[C@]4(C)[C@H]3C(=O)C[C@]2(C)[C@@]1(O)C(=O)CO,inactive,inactive,inactive,inactive
O=c1[nH]cnc2c1ncn2[C@@H]1O[C@H](CO)[C@@H](O)[C@H]1O,inactive,inactive,inactive,inactive
CC(C)(C)C(=O)OCOC(=O)[C@@H]1N2C(=O)[C@@H](NC(=O)[C@H](N)c3ccccc3)[C@H]2SC1(C)C,inactive,inactive,inactive,inactive
CN(CCCN1c2ccccc2CCc2ccccc21)CC(=O)c1ccc(Cl)cc1,inactive,inactive,inactive,inactive
COC(=O)Nc1nc2ccc(Sc3ccccc3)cc2[nH]1,inactive,inactive,inactive,inactive
CNC1CCCN(c2c(F)cc3c(=O)c(C(=O)O)cn(C4CC4)c3c2OC)C1 (centres undefined),inactive,inactive,inactive,inactive
CCOc1cc(N)c(Cl)cc1C(=O)NCC1CN(Cc2ccc(F)cc2)CCO1 (centres undefined),inactive,inactive,inactive,inactive
CCn1cc(C(=O)O)c(=O)c2cc(F)c(N3CCNCC3)nc21,inactive,inactive,inactive,inactive
CC(C(=O)O)c1ccc(CC2CCCC2=O)cc1 (centres undefined),inactive,inactive,inactive,inactive
Cc1cccc(C)c1NC(=O)C(C)N (centres undefined),inactive,inactive,inactive,inactive
COc1ccc2c(c1OC)C(=O)O[C@@H]2[C@H]1c2c(cc3c(c2OC)OCO3)CCN1C,inactive,inactive,inactive,inactive
C[C@@H](O)[C@H](N)C(=O)O,inactive,inactive,inactive,inactive
CCN1CCN(c2cc(-c3ccc(F)cc3)c3c(n2)CCCCCC3)CC1,inactive,inactive,inactive,inactive
NC(=O)CCCCC1CCSS1 (centres undefined),inactive,inactive,inactive,inactive
CCCCN(CCN(CCCC)C(=O)N1CCOCC1)C(=O)N1CCOCC1,inactive,inactive,inactive,inactive
O=c1cc(CO)occ1O,inactive,inactive,inactive,inactive
CC(=O)CCC(=O)O,inactive,inactive,inactive,inactive
CC1(C)O[C@@H]2C[C@H]3[C@@H]4C[C@H](F)C5=CC(=O)C=C[C@]5(C)[C@H]4[C@@H](O)C[C@]3(C)[C@]2(C(=O)CO)O1,inactive,inactive,inactive,inactive
CC(COc1ccccc1)NC(C)C(O)c1ccc(O)cc1 (centres undefined),inactive,inactive,inactive,inactive
CN1CCOC(c2ccccc2)c2ccccc2C1 (centres undefined),inactive,inactive,inactive,inactive
O=C(O)c1cn(-c2ccc(F)cc2)c2cc(N3CCNCC3)c(F)cc2c1=O,inactive,inactive,inactive,inactive
NC(=O)[C@@H]1CSSCCC(=O)N[C@@H](CCCCN=C(N)N)C(=O)NCC(=O)N[C@@H](CC(=O)O)C(=O)N[C@@H](Cc2c[nH]c3ccccc23)C(=O)N2CCC[C@H]2C(=O)N1 ([Mpa][hArg]GDWPC-NH2; disulfide 1-7),inactive,inactive,inactive,inactive
CCOc1ccc(NC(C)=O)cc1,inactive,inactive,inactive,inactive
